Active and inactive are the calls of the source. Cut-off read from the data, not from the text of the source: active = inhibition above about 50%; inactive = the rest.
Molecular target: Prolyl endopeptidase-like (Mus musculus) (UniProt Q8C167)
Test: purified PREPL inhibitors, PREPL inhibitor project, biochemical, gel-based competitive ABPP, fluorescence, HTS hits (AID 624481)
Details: at 20 µM, hits give high values

Chain of Prolyl endopeptidase-like (Mus musculus) (Q8C167 whole entry, looked up): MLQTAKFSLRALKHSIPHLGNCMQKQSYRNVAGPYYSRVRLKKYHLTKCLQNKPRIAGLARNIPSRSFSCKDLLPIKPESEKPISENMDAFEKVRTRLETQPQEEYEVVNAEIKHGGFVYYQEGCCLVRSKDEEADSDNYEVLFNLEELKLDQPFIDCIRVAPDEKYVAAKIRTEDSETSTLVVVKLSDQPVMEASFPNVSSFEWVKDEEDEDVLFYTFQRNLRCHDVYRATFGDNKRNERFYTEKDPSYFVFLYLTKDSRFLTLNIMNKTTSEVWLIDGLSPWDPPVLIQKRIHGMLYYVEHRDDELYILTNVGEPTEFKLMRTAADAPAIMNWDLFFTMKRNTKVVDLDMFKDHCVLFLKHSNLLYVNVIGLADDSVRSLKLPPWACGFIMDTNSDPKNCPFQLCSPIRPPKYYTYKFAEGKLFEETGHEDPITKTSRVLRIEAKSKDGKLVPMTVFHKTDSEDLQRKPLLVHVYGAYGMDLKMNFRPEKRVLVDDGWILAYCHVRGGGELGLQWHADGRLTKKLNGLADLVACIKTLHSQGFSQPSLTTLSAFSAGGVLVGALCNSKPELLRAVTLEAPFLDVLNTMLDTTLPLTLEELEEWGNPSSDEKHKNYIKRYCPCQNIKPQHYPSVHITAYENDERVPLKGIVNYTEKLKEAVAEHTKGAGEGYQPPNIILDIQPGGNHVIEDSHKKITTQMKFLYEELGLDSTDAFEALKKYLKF

inhibition, inactive:
C#CCOCCOCCOCCNc1nc(N2CCN(C(=O)[C@H](Cc3cc4ccccc4[nH]3)n3cc([C@@H](N)CC(C)C)nn3)CC2)nc(N2CCN(C(=O)[C@H](Cc3cc4ccccc4[nH]3)n3cc([C@@H](N)CC(C)C)nn3)CC2)n1 -82%, O=C(CSc1cccc(C(F)(F)F)c1)Nc1ccc(N2CCOCC2)cc1 -35%, Cc1ccc2c(CC(=O)Nc3ccc(N4CCN(C)CC4)cc3C)coc2c1 -3%, Cc1cc(N2CCN(C)CC2)nc2ccc(NC(=O)CCC(=O)N3CCN(c4ccc([N+](=O)[O-])cc4)CC3)cc12 -92%, CC1CCCN(Cc2c(O)ccc3c(=O)c(-c4nc5ccccc5s4)c(N)oc23)C1 (centres undefined) 3%, CC[C@@H](C)[C@@H]1CN([C@@H](CN2CCC[C@H]2CN2C(N)=NC[C@H]2C(C)C)C(C)C)C(=N)N1CCc1ccc(Cl)c(Cl)c1 -64%, Cc1ccc(C)c(-c2nn(-c3cc(N4CCN(CCO)CC4)ccc3[N+](=O)[O-])c(=O)c3ccccc23)c1 7%, COc1ccc2nc(C)cc(NN=Cc3cccc(OC)c3O)c2c1 -23%, NC(=O)[C@H]1CC2(CC(c3cccc(NC(=O)COc4ccc(Cl)cc4)c3)=NO2)CN1C(=O)Cc1ccc([N+](=O)[O-])cc1 (some centres undefined) -114%, COc1ccccc1-[n+]1c(C)cc(/C=C2\Sc3ccccc3N2C)cc1C -27%, Nc1c(C(=O)c2cccs2)sc2nsc(SCCN3CCCCC3)c12 -18%, CCN1C(=O)CC(c2ccccc2)N(C2CCCC2)c2nc(Nc3ccc(C(=O)NC4CCN(C)CC4)cc3OC)ncc21 (centres undefined) -25%, CSc1ccc2c(c1)N(CCC1CCCCN1C)c1ccccc1S2 (centres undefined) -53%, CC[C@@H](C)[C@@H]1CN([C@@H](CN2CCC[C@H]2CN2C(N)=NC[C@@H]2Cc2ccccc2)C(C)C)C(=N)N1CCCC1CCCC1 -104%, Cn1c(NC(=O)C[n+]2cc(-c3ccc(Cl)c(Cl)c3)n3c2CCC3)cc(=O)n(C)c1=O -80%, Cc1ccc2nc3c(cc(C(=O)NCCc4ccccc4)c(=N)n3CCCN3CCOCC3)c(=O)n2c1 -43%, CCN1CCN(c2ccc(NC(=O)COc3ccc(Cl)cc3C)cc2)CC1 -7%, CCCCCNC(=O)c1ccc2c(=O)[nH]c3c(C(=O)NCC4CCCO4)sc(=S)n3c2c1 (centres undefined) -19%, Clc1ccc2nc(-c3ccccn3)c(Nc3ccc4c(c3)OCO4)n2c1 -49%, c1ccc2c(NCCc3c[nH]c4ccccc34)c3ccccc3nc2c1 -49%, Nc1nn(-c2ccccc2)c(N)c1N=Nc1ccccc1F -38%, Cc1ccc(OCC(=O)Nc2ccc(N3CCN(C(=O)c4ccco4)CC3)cc2)cc1C 44%, COc1ccc(OCC(=O)NNc2c3ccccc3nc3ccccc23)cc1 -2%, COc1cccc2cc(C(=O)C3=C(O)C(=O)N(CCN4CCOCC4)C3c3ccc(C(C)(C)C)cc3)oc12 (centres undefined) -36%, COc1ccc(C)cc1Nc1n[n+](-c2ccccc2)c(-c2ccc(N(C)C)cc2)s1 -72%, CCN(CC)c1ccc(-c2sc(Nc3ccccc3)n[n+]2-c2ccc(F)cc2)cc1 -94%, Cc1ccc(Nc2nc(NCCO)c3ccccc3n2)cc1C -33%, C#CCOCCOCCOCCNc1nc(N2CCN(C(=O)CCCCCCCCCCNC(=O)[C@H]([C@@H](C)CC)n3cc(CCCCN=C(N)N)nn3)CC2)nc(N2CCN(C(=O)CCCCCCCCCCNC(=O)[C@H](CO)n3cc(CCCCCN)nn3)CC2)n1 -38%, COc1ccc(NC(=O)N2CCN(c3ccc([N+](=O)[O-])cc3)CC2)cc1OC -40%, CC(C)NCC(O)Cn1c2c(c3ccccc31)CCc1c-2cnn1-c1ccccc1 (centres undefined) -123%, O=C(Nc1ccc2c(c1)OCCO2)c1cccc2nc3ccccc3nc12 -12%, Cc1sc2ncnc(NN=Cc3ccccc3O)c2c1C -89%, CC(C)C[C@@H]1CN=C(N)N1C[C@@H]1CCCN1C[C@@H](C(C)C)N1C[C@@H](Cc2ccccc2)N(CCc2ccc(Cl)c(Cl)c2)C1=N -72%, COc1ccc(C2CC(c3cccc(Cl)c3)n3nc(N)nc3N2)cc1 (centres undefined) -29%
